Screening data from PubChem BioAssay.
RecA splice inh: Mtb RecA intein splicing inhibition | actives 0.75% (n = 290,000) | cell-free RecA intein splicing, fluorescence | P9WHJ3 | inhibition, % (no concentration beside the values); in the data active = inhibition above about 30%
Rv3671c protease: Rv3671c (M. tuberculosis) protease inhibition; inhibition, % at 5.96 µM; P9WHR9; actives 0.048% (n = 320,000); in the data active = inhibition above about 38%;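 note: extracellular domain of Rv3671c used as enzyme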
Target sequence (P9WHR9 whole entry, looked up, the tested form may be a part): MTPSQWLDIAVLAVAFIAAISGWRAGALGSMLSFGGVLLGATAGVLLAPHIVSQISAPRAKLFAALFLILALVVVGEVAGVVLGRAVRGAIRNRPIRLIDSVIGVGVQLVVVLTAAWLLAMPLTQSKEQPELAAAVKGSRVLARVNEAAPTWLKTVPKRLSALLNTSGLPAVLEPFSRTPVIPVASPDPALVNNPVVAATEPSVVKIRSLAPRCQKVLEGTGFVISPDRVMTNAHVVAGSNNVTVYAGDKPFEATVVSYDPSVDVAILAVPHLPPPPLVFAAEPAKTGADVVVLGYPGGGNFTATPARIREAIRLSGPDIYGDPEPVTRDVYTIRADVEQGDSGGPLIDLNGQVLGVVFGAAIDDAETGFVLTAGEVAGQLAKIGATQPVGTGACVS
FBA Mtb inh: inhibits M. tuberculosis FBA enzyme; actives 2.3% (n = 360,000); P9WQA3; purified M. tuberculosis FBA, fluorescence read-out; AID 588726; inhibition, % at 1 µM
Mtb betalactam: beta-lactam sensitization of Mtb H37Rv | M. tuberculosis H37Rv growth with meropenem, percent inhibition | inhibition, % at 25 µM | actives 0.27% (n = 330,000); call rule not given here;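 note: growth measured after seven days incubation then overnight dye step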
GDH-TPI counter-1: counter-screen for M. tuberculosis FBA inhibitors: GDH-TPI coupled enzymes; inhibition, % at 4.8 µM; actives 1.2% (n = 360,000); AID 588335; GDH-TPI coupled enzyme counterscreen, NADH absorbance; in the data active = inhibition above about 30%
Mtb UGM inh: blocks M. tuberculosis UGM enzyme; P9WIQ1; purified UGM, fluorescence polarization probe displacement; inhibition, % at 10 µM; actives 0.06% (n = 320,000); AID 504406; in the data active = inhibition above about 10%, passing the limit was not always enough
Mtb FBA confirm: Mtb FBA inhibition, confirmed; purified M. tuberculosis FBA, fluorescence read-out; inhibition, % at 1 µM; actives 78% (n = 5,600); AID 651616; shares compounds with FBA Mtb inh
GDH-TPI counter-2: GDH-TPI inhibition counter-screen for FBA inhibitors | actives 81% (n = 5,600) | GDH-TPI coupled enzyme counterscreen, fluorescence | inhibition, % at 1 µM | shares compounds with FBA Mtb inh; in the data active = inhibition above about 10%
GDH-TPI dose: inhibits GDH-TPI coupling enzymes in dose response. shares compounds with FBA Mtb inh. GDH-TPI coupled enzyme assay, fluorescence, artifact counterscreen. IC50, µM. actives 79% (n = 170); call rule not given here
A number is an active result; i = inactive; nt = no result given; + = active, no number. A selection: hits, their analogues and other compounds. The true share with any hit is near 4%. Cut-off read from the data, not from the text of the source, unless noted: active = inhibition above about 27%; inactive = the rest.

SMILES	RecA splice inh	Rv3671c protease	FBA Mtb inh	Mtb betalactam	GDH-TPI counter-1	Mtb UGM inh	Mtb FBA confirm	GDH-TPI counter-2	others
CN1CCN(c2cc(-c3cccc(C(=O)O)c3)nc3ccnn23)CC1	nt	nt	30	nt	i	nt	55	46
O=C(NCc1ccccc1)c1cc(C2COCCN2S(=O)(=O)c2cccs2)on1 (centres undefined)	nt	nt	i	nt	i	nt	nt	nt
Cc1c(OCC(=O)NCc2ccncc2)ccc2c3c(c(=O)oc12)CCC3	i	i	i	i	i	i	nt	nt
Cc1cc(F)ccc1S(=O)(=O)N1CCCOC1CNC(=O)C(=O)NC1CC1 (centres undefined)	i	i	i	i	i	i	nt	nt
C[C@H]1C(c2ccc(F)cc2)=NN(c2ccccc2)[C@@H]1CO	nt	nt	i	nt	i	nt	nt	nt
CSc1nncc(-c2ccc(F)c(F)c2)n1	i	i	i	i	i	i	nt	nt
O=C(COc1coc(CN2CCN(c3ccccc3F)CC2)cc1=O)NCC1CCCO1 (centres undefined)	i	i	i	i	i	i	nt	nt
Clc1ccc(/C=C/c2nc3ccccc3[nH]2)cc1	i	i	53	i	39	i	+	124
COc1ccc(NC(=O)C2(C)Cc3c(-c4ccc(N(C)C)cc4)ccnc3O2)cc1OC (centres undefined)	nt	nt	29	nt	i	nt	i	i	GDH-TPI dose=1.2
Cc1ccc(S(=O)(=O)NNC(=O)c2ccccc2-n2cccc2)cc1	i	i	32	i	i	i	57	52
O=C(N/N=C/c1ccco1)c1cc(C2CC2)[nH]n1	i	i	i	i	i	i	nt	nt
CC1=CC2=NC(=O)CC(C)(C(=O)N(CC(=O)NC3CCCC3)c3cc(C)cc(C)c3)N2C=C1 (centres undefined)	i	i	56.9	i	i	i	+	+
CCOC(=O)COc1ccc2c(c1)C(=O)CC(C)(C)O2	i	i	48.5	i	i	i	i	i	GDH-TPI dose=2.93
CCCN1C(=O)C2(C(C(=O)c3ccc(C)o3)=C(O)C(=O)N2CCCOC)c2ccccc21 (centres undefined)	i	i	i	i	i	i	nt	nt
Cc1cccc(NC(=O)c2cnc3ccccn3c2=O)c1	nt	nt	i	nt	i	nt	nt	nt
CCC(Cc1ccccc1)NC(=O)C1CCN(S(=O)(=O)c2ccc3c(c2)CC(C)N3C(C)=O)CC1 (centres undefined)	i	i	i	i	i	i	nt	nt
COc1cc(/C=C2\C(=O)ON=C2c2ccc(Cl)cc2)ccc1O	i	i	nt	i	nt	i	nt	nt
C[C@@H]1CCCCO[C@H](CN(C)C(=O)C2CCCCC2)[C@@H](C)CN([C@H](C)CO)C(=O)c2cc(N(C)C)ccc2O1	nt	nt	i	nt	i	nt	nt	nt
Cc1ccc(-n2nc(C)c(NC(=O)COC(=O)c3ccccc3NCCO)c2C)cc1	i	i	68	i	i	i	80	65
Cc1coc2cc3oc(=O)c(CC(=O)N4C[C@H]5C[C@@H](C4)c4cccc(=O)n4C5)c(C)c3cc12	i	i	i	i	i	i	nt	nt
O=C(c1ccc(Cl)c(Cl)c1)N1CCC(=O)N(C(COCc2ccccc2)Cc2ccccc2)CC1 (centres undefined)	i	i	i	i	i	i	nt	nt
CCC1(CC)NC(=O)N(CC(=O)OC(C)C(=O)Nc2ccc(NC(C)=O)cc2)C1=O (centres undefined)	i	i	i	i	i	i	nt	nt
Cc1ccc(Nc2ccc(C(=O)O)cc2N)cc1	i	i	nt	i	nt	i	nt	nt
COc1ccc(/C=C\c2cc(OC)c(OC)cc2CC[N+](C)(C)C)cc1OC	i	i	34	i	i	i	i	i
COC(=O)CCC(C(=O)CN1C(=O)c2ccccc2C1=O)N1C(=O)c2ccccc2C1=O (centres undefined)	nt	nt	i	nt	i	nt	nt	nt
SMILES	RecA splice inh	Rv3671c protease	FBA Mtb inh	Mtb betalactam	GDH-TPI counter-1	Mtb UGM inh	Mtb FBA confirm	GDH-TPI counter-2	others
Cc1cccn2c(=O)c(C=NCc3ccco3)c(Nc3ccc(SC(F)F)cc3)nc12	i	i	i	i	i	i	nt	nt
CCC(=O)c1ccc(/C=C/c2nc3ccccc3n2C)o1	i	i	83	i	i	i	i	i
Cc1cnc(C(=O)OCC(=O)C23CC4CC(CC(C4)C2)C3)cn1	i	i	i	i	i	i	nt	nt
COc1ccc(CC(=O)NCc2cccs2)cc1	i	i	i	i	i	i	nt	nt
COc1ccccc1CN1CC(C(=O)NCC2(O)CCCCC2)CCC1=O (centres undefined)	nt	nt	i	nt	i	nt	nt	nt
Cc1ccc(S(=O)(=O)/N=C2\C(=O)c3ccccc3C([O-])=C2n2cc[n+](CCC(C)C)c2)cc1	i	i	i	i	i	i	nt	nt
COc1cc2cc(CN(CCO)S(=O)(=O)c3ccccc3)c(=O)[nH]c2cc1OC	i	i	38.0	i	37.6	i	88.4	71.1
Cc1ccc(-c2noc(-c3ccno3)n2)cc1	i	i	i	i	i	i	nt	nt
O=C(NCc1cccs1)c1cc2c(s1)CS(=O)(=O)C2	i	i	i	i	i	i	nt	nt
CCCCN(CC)CCCNC(=O)c1cc2c(=O)n(CC)c3ccccc3c2s1	i	i	79	i	i	i	i	i
O=C(O)CCc1nn2c3ccccc3n(Cc3ccccc3)c2nc1=O	i	i	35.5	i	i	i	i	i
COc1ccc(N(C(=O)c2ccncc2)S(=O)(=O)c2ccc3c4c(cccc24)C(=O)N3C)cc1	i	i	i	i	i	i	nt	nt
O=C(NCCS(=O)(=O)NCc1ccc2c(c1)OCO2)c1ccccc1	i	i	i	i	i	i	nt	nt
CC1CCCN(C(=O)c2cc3c(=O)n4ccccc4nc3s2)C1 (centres undefined)	i	i	59	i	i	i	50	30
N=c1c(C(=O)NCC2CCCO2)cc2c(=O)n3ccccc3nc2n1Cc1ccco1 (centres undefined)	nt	i	28	i	i	i	+	192
Cc1ccc(-c2cn3nc(C)c(C)nc3n2)cc1	i	i	34	i	i	i	i	i
Cc1cccc(OC(=O)Nc2ccc(C(=O)O)c(O)c2)c1	nt	nt	29	nt	i	nt	+	180
CCN(CC)CCN(Cc1cc2cc3c(cc2[nH]c1=O)OCO3)C(=S)NCCOC	i	i	34	i	i	i	32	32
Cc1c(OCC(=O)NCCCN2CCOCC2)ccc2c1oc(=O)c1ccccc12	i	i	47	i	i	i	98	68
CCCN(CCC)CCCNC(=O)c1cc2c(=O)n(CC)c3ccccc3c2s1	i	i	27	i	i	i	+	+
Cc1cnc(NC(=O)Nc2ccccc2)c(C)n1	i	i	58.6	i	i	i	i	i
Cc1nc2ccccc2c(=O)n1/N=C/C=C/c1ccccc1	i	i	i	i	i	i	nt	nt
COc1ccc(S(=O)(=O)N2CCC(Cc3ccccc3)CC2)cc1NC(C)=O	i	i	i	i	i	i	nt	nt
